Test in all cases: DAPPL (digital affinity profiling via proximity ligation, sequencing); 10 mM Tris-HCl pH 7.5, 50 mM NaCl, 1 mM DTT, 4% glycerol, room temperature, 30 min; GST-TFs on glutathione beads, 16-mer random dsDNA library, 0.1% formaldehyde crosslink after washing; high values mean tight binding
What all share (conditions): protein: recombinant; tags: N-terminal GST; dsDNA, one strand shown

One experiment deals with T1, ERF (Homo sapiens, UniProt P50548 1-548).
T1 sequence: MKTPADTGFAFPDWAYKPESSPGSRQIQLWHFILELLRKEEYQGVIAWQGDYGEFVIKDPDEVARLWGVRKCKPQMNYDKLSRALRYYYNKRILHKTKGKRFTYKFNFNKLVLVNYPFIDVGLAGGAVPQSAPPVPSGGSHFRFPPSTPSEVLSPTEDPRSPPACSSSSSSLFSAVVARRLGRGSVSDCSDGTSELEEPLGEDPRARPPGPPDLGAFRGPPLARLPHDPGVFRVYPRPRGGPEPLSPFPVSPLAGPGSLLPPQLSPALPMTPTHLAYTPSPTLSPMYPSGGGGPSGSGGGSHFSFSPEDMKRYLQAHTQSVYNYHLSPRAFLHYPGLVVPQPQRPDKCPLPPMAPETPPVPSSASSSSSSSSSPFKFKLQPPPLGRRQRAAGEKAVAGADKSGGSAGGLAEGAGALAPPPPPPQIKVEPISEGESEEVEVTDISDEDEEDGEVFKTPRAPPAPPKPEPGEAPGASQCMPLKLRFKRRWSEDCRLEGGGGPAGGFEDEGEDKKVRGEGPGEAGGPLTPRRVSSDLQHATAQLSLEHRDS
The essentials: (§1)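 Binding signal is each hexamer's read frequency for a factor divided by its frequency in the tag-only sample. The factors were GST-fused human transcription factors from yeast, captured on glutathione beads, DNA-barcoded and pooled with that sample. Pools were incubated with 200 nmole of a random double-stranded 16-mer DNA library in Tris/NaCl/DTT/glycerol buffer at room temperature for 30 min, then washed, crosslinked with 0.1% formaldehyde, proximity-ligated with BsaI/T4 ligase (1 h, 37 °C), PCR-amplified and sequenced on an Illumina NextSeq500.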

The target of another experiment is T2, ETV3L (Homo sapiens, UniProt Q6ZN32 1-361).
T2 sequence: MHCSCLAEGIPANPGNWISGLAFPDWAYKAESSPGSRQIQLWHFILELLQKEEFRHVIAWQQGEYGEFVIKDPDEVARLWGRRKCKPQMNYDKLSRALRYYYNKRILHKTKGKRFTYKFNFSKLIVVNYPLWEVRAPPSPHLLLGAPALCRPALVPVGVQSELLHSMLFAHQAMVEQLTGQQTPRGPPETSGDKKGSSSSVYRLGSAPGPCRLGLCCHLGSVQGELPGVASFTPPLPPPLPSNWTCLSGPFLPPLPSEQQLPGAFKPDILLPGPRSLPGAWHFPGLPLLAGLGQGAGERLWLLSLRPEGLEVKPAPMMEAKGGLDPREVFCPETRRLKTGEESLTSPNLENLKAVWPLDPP
The method in brief:
as §1

Another experiment deals with T3, ETS2 (Homo sapiens, UniProt P15036 1-469).
T3 sequence: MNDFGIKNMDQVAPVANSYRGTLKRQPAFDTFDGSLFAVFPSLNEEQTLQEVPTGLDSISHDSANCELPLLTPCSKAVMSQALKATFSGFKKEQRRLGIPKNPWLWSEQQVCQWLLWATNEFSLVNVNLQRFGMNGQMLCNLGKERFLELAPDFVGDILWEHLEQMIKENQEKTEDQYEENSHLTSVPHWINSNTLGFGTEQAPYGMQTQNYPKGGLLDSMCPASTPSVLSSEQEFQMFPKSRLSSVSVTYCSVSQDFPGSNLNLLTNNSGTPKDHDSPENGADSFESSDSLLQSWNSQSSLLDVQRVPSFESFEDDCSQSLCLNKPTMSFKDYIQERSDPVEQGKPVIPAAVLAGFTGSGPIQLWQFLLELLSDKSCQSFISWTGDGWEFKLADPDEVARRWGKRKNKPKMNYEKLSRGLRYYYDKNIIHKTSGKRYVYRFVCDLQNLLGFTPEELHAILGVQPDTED
The method in brief: as §1

A further experiment addresses T4, SPDEF (Homo sapiens, UniProt O95238 1-335).
T4 sequence: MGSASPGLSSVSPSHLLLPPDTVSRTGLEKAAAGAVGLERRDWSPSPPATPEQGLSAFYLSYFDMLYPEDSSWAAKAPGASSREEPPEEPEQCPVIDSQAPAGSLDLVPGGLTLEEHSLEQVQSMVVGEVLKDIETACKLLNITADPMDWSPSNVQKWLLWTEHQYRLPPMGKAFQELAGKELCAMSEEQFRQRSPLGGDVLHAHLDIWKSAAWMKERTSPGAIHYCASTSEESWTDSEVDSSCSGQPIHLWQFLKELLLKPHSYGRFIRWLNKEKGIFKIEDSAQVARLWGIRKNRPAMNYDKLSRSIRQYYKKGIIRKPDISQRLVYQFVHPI
The method in brief: as §1

In the next experiment the target is T5, ETV7 (Homo sapiens, UniProt Q9Y603 1-341).
T5 sequence: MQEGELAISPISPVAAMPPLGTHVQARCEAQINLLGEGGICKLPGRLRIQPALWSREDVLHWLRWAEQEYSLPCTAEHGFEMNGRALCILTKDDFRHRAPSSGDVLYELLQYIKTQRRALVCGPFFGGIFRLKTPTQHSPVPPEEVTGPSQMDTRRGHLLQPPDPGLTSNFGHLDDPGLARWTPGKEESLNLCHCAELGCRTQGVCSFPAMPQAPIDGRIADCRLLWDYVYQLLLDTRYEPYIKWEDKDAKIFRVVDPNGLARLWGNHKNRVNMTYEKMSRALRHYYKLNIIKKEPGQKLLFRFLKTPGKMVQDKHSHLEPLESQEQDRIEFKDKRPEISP
The essentials:
as §1

The next experiment has as its target T6, ELF5 (Homo sapiens, UniProt Q9UKW6-2 1-255).
T6 sequence: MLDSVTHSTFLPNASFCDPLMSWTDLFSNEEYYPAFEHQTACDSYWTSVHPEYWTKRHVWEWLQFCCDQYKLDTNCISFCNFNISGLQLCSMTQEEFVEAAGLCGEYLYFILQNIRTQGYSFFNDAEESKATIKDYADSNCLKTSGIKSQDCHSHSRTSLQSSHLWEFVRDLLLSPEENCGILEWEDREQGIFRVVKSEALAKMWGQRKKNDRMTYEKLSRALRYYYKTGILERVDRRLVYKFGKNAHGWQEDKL
The method in brief: as §1

In a further experiment the target is T7, ETV3 (Homo sapiens, UniProt P41162-2 1-143).
T7 sequence: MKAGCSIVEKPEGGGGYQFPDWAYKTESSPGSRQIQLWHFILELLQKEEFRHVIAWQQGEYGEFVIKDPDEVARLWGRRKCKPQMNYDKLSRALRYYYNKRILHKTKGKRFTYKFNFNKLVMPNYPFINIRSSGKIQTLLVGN
The essentials:
as §1

Another experiment deals with ETV6 (Homo sapiens, UniProt P41212 1-452). The essentials:
as §1

Chain of ETV6 (P41212 whole entry): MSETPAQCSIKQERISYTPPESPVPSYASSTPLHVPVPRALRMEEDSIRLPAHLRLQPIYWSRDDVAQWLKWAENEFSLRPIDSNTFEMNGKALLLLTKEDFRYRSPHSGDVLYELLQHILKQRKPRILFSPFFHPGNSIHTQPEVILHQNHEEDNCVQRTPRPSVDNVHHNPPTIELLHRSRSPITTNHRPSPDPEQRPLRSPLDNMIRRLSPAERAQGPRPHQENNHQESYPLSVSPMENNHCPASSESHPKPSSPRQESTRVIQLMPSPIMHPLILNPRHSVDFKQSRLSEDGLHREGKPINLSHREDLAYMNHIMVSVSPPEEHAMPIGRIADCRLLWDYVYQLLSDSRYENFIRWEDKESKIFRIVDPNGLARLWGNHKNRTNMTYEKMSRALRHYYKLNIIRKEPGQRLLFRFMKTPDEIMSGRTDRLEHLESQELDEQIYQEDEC

Take TGATGT: the binding signal is 1.16 fold enrichment (6-mer frequency, TF over GST control) with ERF; 1.21 fold enrichment (6-mer frequency, TF over GST control) in the experiment with ETV3L; 1.29 fold enrichment (6-mer frequency, TF over GST control) with ETS2; 1.26 fold enrichment (6-mer frequency, TF over GST control) with SPDEF; 1.18 fold enrichment (6-mer frequency, TF over GST control) with ETV7; 1.23 fold enrichment (6-mer frequency, TF over GST control) with ELF5. The binding signal with ETV3 was 1.15 fold enrichment (6-mer frequency, TF over GST control); with ETV6, 1.22 fold enrichment (6-mer frequency, TF over GST control).
On to AGTGGC, for which the binding signal in the experiment with ERF is 1.27 fold enrichment (6-mer frequency, TF over GST control); with ETV3L it was 1.15 fold enrichment (6-mer frequency, TF over GST control); with ETS2 it was 1.22 fold enrichment (6-mer frequency, TF over GST control); with SPDEF it was 1.1 fold enrichment (6-mer frequency, TF over GST control); with ETV7, 1.11 fold enrichment (6-mer frequency, TF over GST control); with ELF5, 1.22 fold enrichment (6-mer frequency, TF over GST control). Besides, the binding signal was 1.27 fold enrichment (6-mer frequency, TF over GST control) with ETV3 and 1.27 fold enrichment (6-mer frequency, TF over GST control) in the experiment with ETV6.
On to TCTTCA, for which the binding signal in the experiment with ERF was 1.29 fold enrichment (6-mer frequency, TF over GST control); in the experiment with ETV3L, 1.37 fold enrichment (6-mer frequency, TF over GST control); in the experiment with ETS2, 1.11 fold enrichment (6-mer frequency, TF over GST control); with SPDEF it was 1.25 fold enrichment (6-mer frequency, TF over GST control); with ETV7, 1.13 fold enrichment (6-mer frequency, TF over GST control); with ELF5 it was 1.16 fold enrichment (6-mer frequency, TF over GST control). The binding signal was 1.16 fold enrichment (6-mer frequency, TF over GST control) in the experiment with ETV3 and 1.25 fold enrichment (6-mer frequency, TF over GST control) with ETV6.
With TGCCTG, the binding signal with ERF was 1.46 fold enrichment (6-mer frequency, TF over GST control); in the experiment with ETV3L it was 1.28 fold enrichment (6-mer frequency, TF over GST control); with ETS2, 1.28 fold enrichment (6-mer frequency, TF over GST control); in the experiment with SPDEF it was 1.36 fold enrichment (6-mer frequency, TF over GST control); with ETV7, 1.17 fold enrichment (6-mer frequency, TF over GST control); in the experiment with ELF5 it was 1.27 fold enrichment (6-mer frequency, TF over GST control). Also, the binding signal in the experiment with ETV3 was 1.31 fold enrichment (6-mer frequency, TF over GST control); with ETV6 it was 1.18 fold enrichment (6-mer frequency, TF over GST control).
Turning to CCCCCA, the binding signal with ERF was 1.06 fold enrichment (6-mer frequency, TF over GST control); in the experiment with ETV3L, 1.21 fold enrichment (6-mer frequency, TF over GST control); in the experiment with ETS2 it was 1.19 fold enrichment (6-mer frequency, TF over GST control); with SPDEF, 1.22 fold enrichment (6-mer frequency, TF over GST control); in the experiment with ETV7 it was 1.11 fold enrichment (6-mer frequency, TF over GST control); with ELF5, 1.24 fold enrichment (6-mer frequency, TF over GST control). The binding signal with ETV3 is 1.3 fold enrichment (6-mer frequency, TF over GST control); with ETV6 it was 1.19 fold enrichment (6-mer frequency, TF over GST control).
Regarding ATATTC, the binding signal with ERF was 1.08 fold enrichment (6-mer frequency, TF over GST control); with ETV3L, 1.35 fold enrichment (6-mer frequency, TF over GST control); with ETS2, 1.2 fold enrichment (6-mer frequency, TF over GST control); with SPDEF, 1.26 fold enrichment (6-mer frequency, TF over GST control); with ETV7, 1.24 fold enrichment (6-mer frequency, TF over GST control); with ELF5, 1.31 fold enrichment (6-mer frequency, TF over GST control). Also, the binding signal is 1.19 fold enrichment (6-mer frequency, TF over GST control) with ETV3 and 1.32 fold enrichment (6-mer frequency, TF over GST control) with ETV6.
In the case of CTATCC, the binding signal with ERF was 1.38 fold enrichment (6-mer frequency, TF over GST control); in the experiment with ETV3L, 1.4 fold enrichment (6-mer frequency, TF over GST control); with ETS2 it was 1.35 fold enrichment (6-mer frequency, TF over GST control); in the experiment with SPDEF, 1.63 fold enrichment (6-mer frequency, TF over GST control); with ETV7 it was 1.46 fold enrichment (6-mer frequency, TF over GST control); with ELF5, 1.45 fold enrichment (6-mer frequency, TF over GST control). The binding signal with ETV3 was 1.27 fold enrichment (6-mer frequency, TF over GST control); with ETV6, 1.32 fold enrichment (6-mer frequency, TF over GST control).
Take TAACTC: the binding signal is 1.29 fold enrichment (6-mer frequency, TF over GST control) in the experiment with ERF; 1.12 fold enrichment (6-mer frequency, TF over GST control) with ETV3L; 1.25 fold enrichment (6-mer frequency, TF over GST control) with ETS2; 1.23 fold enrichment (6-mer frequency, TF over GST control) in the experiment with SPDEF; 1.22 fold enrichment (6-mer frequency, TF over GST control) with ETV7; 1.16 fold enrichment (6-mer frequency, TF over GST control) with ELF5. The binding signal in the experiment with ETV3 is 1.25 fold enrichment (6-mer frequency, TF over GST control); with ETV6, 1.3 fold enrichment (6-mer frequency, TF over GST control).

The values above are taken from publication PMC7862700, “An all-to-all approach to the identification of sequence-specific readers for epigenetic DNA modifications on cytosine”.
